Unmarked numbers belong to inactive results. The source made the active and inactive calls.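 How the source made its calls: active means thallium flux through the channel raised or lowered by more than 3 SD from vehicle-only wells, actives on both sides; inactive means the rest.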

Holding throughout (assay): BK channel mutant inhibitors and activators – cell-based, U2OS BacMam, thallium flux, beta subunits, selectivity assay, profiling panel (AID 1259406);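 further: initial slope of Thallos dye fluorescence rise after thallium is added; log ratio against the mean of 0.3% DMSO vehicle wells on the same plate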
The subject of assay [1] is F380Y. To be noted: U2OS BacMam BK variants, at 30 µM.
Assay [2] concerns F380Y/beta1. To be noted: U2OS BacMam BK variants, at 30 µM.
Assay [3] concerns F380Y/beta2Delta. Particulars: U2OS BacMam BK variants, at 30 µM.
Assay [4] relates to F380Y/beta4. Particulars: U2OS BacMam BK variants, at 30 µM.
In assay [5] the target is Calcium-activated potassium channel subunit alpha-1 (Homo sapiens) + Leucine-rich repeat-containing protein 26 (Homo sapiens) (UniProt Q12791+Q2I0M4). Particulars: U2OS BacMam BK variants, F380Y/Slo1WT/gamma1, at 30 µM.
Assay [6] relates to R275C. To be noted: U2OS BacMam BK variants, at 30 µM.
Assay [7] relates to R275C/beta1. Particulars: U2OS BacMam BK variants, at 30 µM.
Assay [8] relates to R275C/beta2Delta. Particulars: U2OS BacMam BK variants, at 30 µM.
Assay [9] has as its system R275C/beta4. Particulars: U2OS BacMam BK variants, at 30 µM.
Assay [10] concerns R275C/Slo1WT/beta2. Particulars: U2OS BacMam BK variants, at 30 µM.

Chain of Calcium-activated potassium channel subunit alpha-1 (Homo sapiens) + Leucine-rich repeat-containing protein 26 (Homo sapiens) (Q2I0M4 whole entry, looked up, one chain of several): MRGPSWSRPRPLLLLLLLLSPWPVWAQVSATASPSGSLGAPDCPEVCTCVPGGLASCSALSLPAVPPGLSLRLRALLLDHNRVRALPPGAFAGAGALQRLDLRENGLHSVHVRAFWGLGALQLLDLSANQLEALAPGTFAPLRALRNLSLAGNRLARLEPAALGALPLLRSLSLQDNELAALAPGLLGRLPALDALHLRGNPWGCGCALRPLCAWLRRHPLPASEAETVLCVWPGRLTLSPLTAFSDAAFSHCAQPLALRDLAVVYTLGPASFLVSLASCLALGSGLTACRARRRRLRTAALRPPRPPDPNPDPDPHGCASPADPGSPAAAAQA

For the compound `CCCOc1ccccc1C=NNC(=S)Nc1ccc(C)c(C)c1`, the log fold change Tl+ flux in assay [1] was 0.0357; in assay [2], 0.0157; in assay [3] it was 0.00918; in assay [4], 0.0274; in [5], -0.0242; in [6], -0.0214. In addition, the log fold change Tl+ flux in assay [7] was 0.0271; in assay [8] it was -0.0014; in assay [9] it was 0.00171; in [10] it was 0.0415.

With `COc1ccc(CNCc2cc(OC)c(OC)c(OC)c2)cc1`, the log fold change Tl+ flux in assay [1] was -0.0783; in assay [2] it was 0.0429; in assay [3] it was -0.0785; in assay [4], -0.1 (active); in assay [5], -0.099; in [6] it was -0.0423. The log fold change Tl+ flux in assay [7] was 0.0356; in assay [8] it was -0.0892 (active); in [9], -0.0177; in assay [10], -0.102 (active).

In the case of `CC(=O)CSc1nc(SCC(C)=O)c2cnc(N3CCCC3)nc2n1`, the log fold change Tl+ flux is -0.0105 in [1]; -0.0297 in assay [2]; -0.00118 in [3]; -0.00484 in [4]; 0.0577 in assay [5]; -0.0104 in assay [6]. Moreover, the log fold change Tl+ flux in assay [7] was -0.000725; in assay [8] it was -0.0224; in assay [9] it was -0.00829; in [10] it was 0.0731.

Consider `O=S(=O)(Nc1ccccc1SCc1ccc2nonc2c1)c1cccs1`, for which the log fold change Tl+ flux was -0.159 (active) in [1]; -0.065 in assay [2]; -0.0553 in assay [3]; -0.14 (active) in assay [4]; -0.142 (active) in assay [5]; -0.262 (active) in [6]. The log fold change Tl+ flux is 0.0365 in assay [7], -0.00587 in assay [8], -0.0288 in assay [9] and -0.239 (active) in assay [10].

As to `O=S(=O)(NCc1ccc2c(c1)CCO2)c1cccs1`, the log fold change Tl+ flux was -0.0321 in assay [1]; -0.0222 in [2]; -0.0113 in assay [3]; -0.00792 in assay [4]; -0.0976 in assay [5]; -0.0104 in [6]. In addition, the log fold change Tl+ flux in assay [7] is -0.072; in assay [8] it was -0.0692; in assay [9], -0.0665; in assay [10], -0.0508.

Turning to `O=C(Nc1ccc(-n2ccc(C(F)(F)F)n2)cc1)C1=Cc2cc(Cl)ccc2OC1`, the log fold change Tl+ flux in [1] is 0.0274; in assay [2], -0.019; in [3], 0.0253; in assay [4], -0.0159; in assay [5] it was -0.106; in assay [6] it was -0.0271. For the same compound, the log fold change Tl+ flux in assay [7] is -0.0315; in assay [8], 0.035; in assay [9] it was -0.0139; in [10], -0.0341.

Turning to `CN1CCN(S(=O)(=O)c2ccc(CNC(=O)c3ccccc3)s2)CC1`, the log fold change Tl+ flux in [1] is -0.0286; in [2] it was -0.0353; in [3], -0.0627; in assay [4], -0.0096; in [5], -0.0465; in assay [6] it was 0.0435. For the same compound, the log fold change Tl+ flux is 0.0151 in assay [7], -0.00195 in assay [8], 0.00386 in [9] and -0.0258 in assay [10].

For `COc1cccc(C=NNC(=O)C2CCCN(C(=S)NNC3CC4C=CC3C4)CC2)c1O` (stereo not given), the log fold change Tl+ flux is 0.0111 in assay [1]; -0.0549 in assay [2]; -0.0296 in assay [3]; 0.0197 in [4]; 0.0309 in assay [5]; -0.00837 in assay [6]. Also, the log fold change Tl+ flux was 0.0189 in assay [7], -0.0281 in [8], -0.00446 in assay [9] and 0.00307 in [10].

Regarding `O=C1c2cc(S(=O)(=O)O)ccc2CCC1S(=O)(=O)O` (stereo not given), the log fold change Tl+ flux in [1] is 0.0577; in assay [2], 0.132 (active); in [3], 0.167 (active); in assay [4] it was 0.0447; in assay [5], -0.0209; in assay [6], 0.0448. The log fold change Tl+ flux in [7] was 0.0433; in assay [8] it was 0.151 (active); in assay [9] it was 0.0299; in [10], -0.0389.

Turning to `Oc1c(Cl)c(Cl)c(Cl)c2ccccc12`, the log fold change Tl+ flux is 0.503 (active) in assay [1]; 0.627 (active) in assay [2]; 0.473 (active) in assay [3]; 0.484 (active) in assay [4]; 0.395 (active) in assay [5]; 0.519 (active) in [6]. Besides, the log fold change Tl+ flux in assay [7] is 0.527 (active); in [8], 0.304 (active); in assay [9], 0.702 (active); in assay [10], 0.141 (active).

Regarding `NC(Cc1ccc(OCc2ncc(C(F)(F)F)cc2Cl)cc1)=NOC(=O)c1ccccc1`, the log fold change Tl+ flux in [1] is 0.0193; in assay [2], -0.00621; in assay [3] it was 0.00968; in [4], -0.0023; in assay [5], -0.00749; in [6], 0.0533. Also, the log fold change Tl+ flux is 0.0113 in assay [7], 0.000291 in assay [8], 0.00465 in assay [9] and 0.0382 in [10].

In the case of `COc1ccc(C(=O)NNC(=O)c2c(OC)cc(C(F)(F)F)cc2C(F)(F)F)cc1`, the log fold change Tl+ flux in assay [1] was 0.044; in assay [2], 0.017; in assay [3], -0.00926; in assay [4], 0.0361; in assay [5] it was 0.00672; in assay [6], 0.0148. Also, the log fold change Tl+ flux was 0.0608 in assay [7], 0.00715 in assay [8], 0.021 in assay [9] and 0.015 in [10].

Take `COc1ccc2c(OC(C)=O)coc2c1`: the log fold change Tl+ flux in [1] was 0.00358; in assay [2], -0.0482; in assay [3] it was -0.00847; in assay [4] it was -0.0157; in assay [5], -0.0163; in assay [6] it was 0.00531. Moreover, the log fold change Tl+ flux is -0.00826 in assay [7], 0.012 in [8], 0.0182 in [9] and -0.00513 in assay [10].

These data come from PubChem BioAssay.
